Screening results: PubChem BioAssay, National Center for Advancing Translational Sciences (NCATS)
Rows were chosen to be rich in hits. Some 7.4% of all compounds tested hit in one or more screens of this group.
NIH3T3 tox – NIH 3T3 cell cytotoxicity | 4.3% of 94,000 active | NIH 3T3 viability, CellTiter-Glo ATP luminescence, 48-72 h | Potency, µM (series often up to 96.7 µM), usual class: inhibitors; note: nearly all actives have a fitted effect of over 55% in size
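ATP-dependent luminescence (CellTiter-Glo) served as the viability signal for NIH 3T3 cells treated with compound for 48 or 72 hr at 37 °C.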
SNCA viab count – counter-screen for SNCA expression inhibitors: cell viability. HEK-293-SNCA-luc viability, GF-AFC fluorescence, 24 h. Potency, µM (titrated, usually from 57.1 µM), hits mostly cytotoxic. 0.12% of 150,000 active; note: nearly all actives have a fitted effect of over 30% in size
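Cytotoxicity counterscreen: after 24 h compound treatment of genome-edited SNCA-luciferase HEK-293 cells, live-cell protease substrate GF-AFC read by fluorescence after 30 min; activity scaled between DMSO (0%) and medium-only (-100%), curves Hill-fitted.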
HEK293 tox – cytotoxic compounds in HEK 293 cells | HEK 293 viability, ATP luminescence (CellTiter-Glo), 48-72 h | Potency, µM (titrated, usually from 115 µM), actives largely listed as inhibitors | 6.6% of 94,000 active | AID 1345083; note: nearly all actives have a fitted effect of over 60% in size
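HEK 293 cells at 250 cells/well were exposed to compounds by pintool transfer for 48 or 72 hr at 37 degree Celsius, 5% CO2. Viability was read as ATP-coupled luminescence with CellTiter-Glo after 10 min at room temperature.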
FLuc inh – inhibitors of firefly (Photinus pyralis) luciferase | 2.5% of 76,000 active | purified P. pyralis luciferase, luminescence, biochemical | Potency, µM (top dose mostly 115 µM), actives largely listed as inhibitors | AID 1347043; note: nearly all actives have a fitted effect of over 65% in size
Target sequence (P08659 whole entry, looked up): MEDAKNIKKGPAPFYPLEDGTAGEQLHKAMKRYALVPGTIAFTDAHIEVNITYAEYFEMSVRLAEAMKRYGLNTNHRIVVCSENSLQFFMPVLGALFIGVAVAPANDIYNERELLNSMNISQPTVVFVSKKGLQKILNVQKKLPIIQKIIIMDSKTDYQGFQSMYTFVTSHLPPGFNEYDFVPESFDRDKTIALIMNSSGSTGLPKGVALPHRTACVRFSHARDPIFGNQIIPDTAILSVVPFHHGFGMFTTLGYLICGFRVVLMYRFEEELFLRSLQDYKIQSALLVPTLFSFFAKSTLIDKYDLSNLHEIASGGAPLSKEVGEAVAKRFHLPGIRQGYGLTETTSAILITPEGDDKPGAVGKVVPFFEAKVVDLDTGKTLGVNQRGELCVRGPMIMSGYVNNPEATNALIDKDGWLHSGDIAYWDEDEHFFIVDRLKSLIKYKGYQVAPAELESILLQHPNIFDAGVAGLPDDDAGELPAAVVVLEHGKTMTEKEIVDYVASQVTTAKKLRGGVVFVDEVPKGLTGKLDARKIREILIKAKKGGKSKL
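Purified 10nM P. pyralis luciferase with 10uM D-luciferin and 10uM ATP in 50mM Tris acetate pH 7.5, 10mM Mg acetate, 0.01% Tween-20, 0.05% BSA. qHTS titration; luminescence read by CCD imager.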
NPR1 antag – antagonists of human natriuretic peptide receptor Npr1; HEK293 hNpr1 GloSensor cGMP, ANP-stimulated luminescence; 1.6% of 76,000 active; Potency, µM (series often up to 46.3 µM), hits mostly inhibitors; P16066; calls by dose curve; note: nearly all actives have a fitted effect of over 60% in size
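HEK293 cells stably expressing human Npr1 and cGMP GloSensor pGS-40F, loaded 2 h with 2% GloSensor reagent, given compound 30 min at room temperature. Luminescence read before and 20 min after 0.1 nM hNppA.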
SNCA expr inhib – inhibitors of alpha-synuclein (SNCA) gene expression; HEK-293 SNCA-luciferase knock-in, luminescence, 24 h; Potency, µM (highest dose often 57.2 µM), hits mostly inhibitors; 0.17% of 140,000 active; note: nearly all actives have a fitted effect of over 45% in size
Large screens that a line does not name were inactive. Unless noted, calls come from the whole dose curve; as a rule, active = well fitted curve in the direction sought with a large enough effect; inconclusive = small, poorly fitted or top-dose-only effect, or another doubt; inactive = no such curve, though single readings can be large; an effect the other way counts as inactive or inconclusive.

CNc1nccc(N2CCC(CC(=O)NC3CCN(Cc4ccccc4)CC3)CC2)n1	NIH3T3 tox 35µM, SNCA viab count inconclusive, HEK293 tox inconclusive
COc1cccc(-c2cn3cc(C(=O)NCc4cccc(Cl)c4)nc3s2)c1	NIH3T3 tox inconclusive, SNCA viab count inconclusive, HEK293 tox inconclusive (no result: FLuc inh, NPR1 antag)
C[S+](=O)([O-])NCc1nnc2n1C(C(=O)NCc1cccc(C(F)(F)F)c1)CC2 (stereo unspecified)	none (no result: FLuc inh, NPR1 antag)
COc1cc(CNc2nc(-c3c(C)noc3C)cc3cc(C)oc23)cc(OC)c1	NIH3T3 tox 25.1µM, SNCA viab count inconclusive, HEK293 tox inconclusive, NPR1 antag inconclusive
O=C(NCc1cccnc1)c1cn2cc(-c3ccc(F)cc3)sc2n1	NIH3T3 tox inconclusive, HEK293 tox inconclusive (no result: FLuc inh, NPR1 antag)
COc1cccc(-c2ccc(COc3ccc4c(cnn4CCC(=O)O)c3)cc2)c1F	HEK293 tox inconclusive, FLuc inh inconclusive
CNC(=O)[C@H]1CN(C(=O)Cc2cccs2)[C@]2(C)C(=O)N(CCOC)c3ccccc3[C@H]12	NIH3T3 tox inconclusive, HEK293 tox inconclusive (no result: FLuc inh, NPR1 antag)
COc1cccc(CNC(=O)C2CCc3nnc(CNC(=O)NC(C)(C)C)n32)c1 (stereo unspecified)	none (no result: FLuc inh, NPR1 antag)
Cc1ccc(CNC(=O)CN2CCCN(Cc3ccc(F)cc3)S2(=O)=O)cc1	none (no result: NIH3T3 tox, HEK293 tox, FLuc inh, NPR1 antag)
CN(C)c1nccnc1OC1CCN(C(=O)c2ccccc2Br)C1 (stereo unspecified)	FLuc inh inconclusive
Cc1ccc(S(=O)(=O)N2c3ccccc3CC2c2nnc(C3CCOCC3)o2)cc1F (stereo unspecified)	NIH3T3 tox inconclusive, HEK293 tox 25µM
CCN(CC)Cc1ccc2c(c1)CN(C(=O)COCCOC)CCO2	none (no result: FLuc inh, NPR1 antag)
CCc1nc(NC(c2ccccc2)c2ccco2)c2cnn(C)c2n1 (stereo unspecified)	NIH3T3 tox inconclusive, HEK293 tox 39.8µM
CC(=O)N1CCO[C@@H](COc2ccccn2)[C@@H]1c1ccccc1	none (no result: FLuc inh, NPR1 antag)
O=c1c2nc(NCc3ccccc3)ccc2ncn1Cc1ccccn1	NIH3T3 tox 79µM, HEK293 tox inconclusive
c1ccc(Oc2ccccc2-c2cc3c(cn2)CN(Cc2ccncc2)CCN3)cc1	NIH3T3 tox inconclusive, HEK293 tox inconclusive
COc1cccc(-c2cc(C3CCN(C(=O)Nc4ccc(C)cc4C)CC3)[nH]n2)c1	NIH3T3 tox inconclusive, HEK293 tox 44.7µM
Cc1noc2c(NC3CCN(C)CC3)cc(-c3cccs3)nc12	NIH3T3 tox inconclusive, HEK293 tox 79.4µM
CCN1c2cc(C(=O)Nc3ccc(OC)c(OC)c3)ccc2C(=O)N2CCCCCC21 (stereo unspecified)	NIH3T3 tox inconclusive, HEK293 tox 45µM
Cc1ccc(-c2nccn3cc(C(=O)NCC(C)C)nc23)cc1	NIH3T3 tox inconclusive, HEK293 tox 40µM
O=C(Nc1ccc2c(c1)OCCO2)N1CCC(Cc2nc(-c3ccncc3)n[nH]2)CC1	FLuc inh 79.4µM, SNCA expr inhib inconclusive
COc1ncc(-c2ccnc(-c3nnc(C)n3CCc3ccccc3)c2)cn1	NIH3T3 tox 100µM
COc1cccc(-c2cccc(C(=O)N3CCN(C(=O)Cc4ccccn4)CC3)c2)c1	none (no result: FLuc inh, NPR1 antag)
C=CCN1CCN(C(=O)CCC[C@H]2NC[C@@H]3C[C@H]2CN(Cc2ccccc2)C3)CC1	none
COc1ccccc1Cn1ccn2nc3c(c2c1=O)CCCC3	NIH3T3 tox inconclusive, HEK293 tox 44.7µM
COc1cccc(-c2ccccc2NC(=O)C2CCN(CC(=O)O)CC2)c1	none
COc1ccc(Cl)cc1S(=O)(=O)N1CCC(c2c[nH]c3c(C)cccc23)CC1	NIH3T3 tox inconclusive, HEK293 tox inconclusive
O=C(NCC(F)(F)F)c1nc2sccn2c1-c1ccc(F)cc1	none (no result: FLuc inh, NPR1 antag)
Cc1cc2cc(-c3c(C)noc3C)nc(Nc3ccc(Cl)cc3)c2o1	HEK293 tox inconclusive
COc1ccc(C(=O)N2CCN(Cc3ccc(=O)n(C)c3)CC2)cc1F	FLuc inh 39.8µM
